Measured values from PubChem BioAssay (NCI).
Several values for one entry are separate records, joined by “and”; a condition that tells them apart may be missing. Equal entries are not always repeated. This is part of a sample that, as a whole, favours compounds with a hit. Of some 83,000 tested, about 20% had one in any assay.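 Results are percent growth after 48 hours of single-concentration exposure. 100 means growth as in untreated cells, lower positive values show inhibition; negative values down to -100 show cell death.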 Activity calls are given as the source filed them. The calls were made as follows: active = growth percent below 10; inactive = the rest.

Legend:
Experiment in all cases: NCI-60 one-dose screen, 48 h (100 = growth as untreated, 0 = no growth, -100 = all killed)
Conditions in all cases: 10 µM unless noted
T-47D breast = system: T-47D breast
BT-549 breast = system: BT-549 breast
MDA-MB-435 melanoma = system: MDA-MB-435 melanoma
SW-620 colon = system: SW-620 colon
MCF7 breast = system: MCF7 breast
HCT-116 colon = system: HCT-116 colon
HCC-2998 colon = system: HCC-2998 colon
KM12 colon = system: KM12 colon

SMILES | growth (T-47D breast) | growth (BT-549 breast) | growth (MDA-MB-435 melanoma) | growth (SW-620 colon) | growth (MCF7 breast) | growth (HCT-116 colon) | growth (HCC-2998 colon) | growth (KM12 colon)
CCCCCCCCCCCCCCCC(=O)O[C@@H]1[C@@H](O)[C@@H](O)C([C@H](NC(=O)[C@@H]2C[C@@H](CCC)CN2C)[C@H](C)Cl)O[C@@H]1SC (some centres not stated) | 96.1% (inactive) | 99.4% (inactive) | 107% (inactive) | 114% (inactive) | 102% (inactive) | 103% (inactive) | 115% (inactive) | 101% (inactive)
COc1cc(N=Nc2ccc(O)c3ncccc23)c2ncccc2c1 | 20.2% (inactive) | 39% (inactive) | 42.4% (inactive) | 30.5% (inactive) | 27.5% (inactive) | 19.4% (inactive) | 36.3% (inactive) | 28.1% (inactive)
NS(=O)(=O)c1ccc(C(=O)N=Nc2c(O)[nH]c3c(F)cccc23)cc1 | 97% (inactive) | 99.7% (inactive) | 107% (inactive) | 100% (inactive) | 96.4% (inactive) | 103% (inactive) | 106% (inactive) | 107% (inactive)
CC(=O)N1N=C(c2ccc(Nc3nc(Nc4ccc(F)cc4)nc(Nc4ccc(Cl)cc4)n3)cc2)CC1c1ccc(N(C)C)cc1 (configuration not stated) | 24.3% (inactive) | 69.5% (inactive) | 18.7% (inactive) | 78.5% (inactive) | 29.9% (inactive) | 130% (inactive) and 24.2% (inactive) | 22% (inactive) | 55.5% (inactive)
COc1ccc(C/C(C)=C(\c2ccc(O)cc2)c2ccc(OCCCN(C)C)cc2)cc1 | 72.6% (inactive) | 108% (inactive) | 101% (inactive) | 95.2% (inactive) | 41.1% (inactive) | 80.8% (inactive) | 104% (inactive) | 93% (inactive)
C/C=C(/C)C(=O)O[C@@H]1CC(C)(C)CC2C34OC(=O)[C@@]21CC[C@@]3(C)[C@]1(C)CCC2C(C)(C)C(=O)CC[C@]2(C)C1C[C@@H]4Cl (some centres not stated) | 99.1% (inactive) | 108% (inactive) | 102% (inactive) | 96.7% (inactive) | 97.6% (inactive) | 86.2% (inactive) | 102% (inactive) | 104% (inactive)
COC1=CC(c2ccc[nH]2)=N/C1=C\c1[nH]c(C)c(C(=O)Oc2ccccc2)c1C | -65.7% (active) | -15.4% (active) | -68.6% (active) | -20.9% (active) | -54.7% (active) | -82.1% (active) | -81.6% (active) | -66% (active)
COc1ccc(C(=O)N/N=C/c2ccc(O)cc2O)cc1Nc1ccnc(C(F)(F)F)c1 | 21.6% (inactive) | 55.6% (inactive) | 32.7% (inactive) | 35.8% (inactive) | 21.9% (inactive) | 15.6% (inactive) | 40.9% (inactive) | 69.4% (inactive)
Cc1nc2sc(C(=O)Nc3cccc(Cl)c3C)c(N)c2cc1C(O)c1ccccc1 (configuration not stated) | 44.5% (inactive) | 40.9% (inactive) | 4.87% (active) | 24.1% (inactive) | 16.2% (inactive) | 8.63% (active) | 13.4% (inactive) | 10.5% (inactive)
Nc1nc(CSc2n[nH]c(N)n2)nc(Nc2ccccc2)n1 | 94.5% (inactive) | 95.7% (inactive) | 94.7% (inactive) | 99% (inactive) | 93.3% (inactive) | 105% (inactive) | 110% (inactive) | 98.4% (inactive)
O=C1N=c2ccccc2=C1c1sc(=S)n(C2CC(=O)N(c3ccc(Cl)cc3)C2=O)c1O (configuration not stated) | 97.9% (inactive) | 105% (inactive) | 102% (inactive) | 99.8% (inactive) | 91.1% (inactive) | 96.7% (inactive) | 105% (inactive) | 100% (inactive)
O=c1oc2c(Br)cc(Br)cc2cc1-c1cc(-c2ccc(-c3cc(-c4cc5cc(Br)cc(Br)c5oc4=O)nc(-c4cc5cc(Br)cc(Br)c5oc4=O)c3)cc2)cc(-c2cc3cc(Br)cc(Br)c3oc2=O)n1 | 98.9% (inactive) | 112% (inactive) | 114% (inactive) | 100% (inactive) | 98% (inactive) | 99.3% (inactive) | 102% (inactive) | 96.1% (inactive)
O=C(NCc1cccnc1)/C(=C\c1ccc(Br)cc1)S(=O)(=O)c1ccccc1 | -64.6% (active) | -21.2% (active) | -14.9% (active) | -74% (active) | -44.4% (active) | -76% (active) | -76.5% (active) | -48.1% (active)
CCOC(=O)CCCn1c(-c2ccccc2)cc(-c2ccccc2)c(C#N)c1=O | 93.6% (inactive) | 93.9% (inactive) | 50% (inactive) | 88.3% (inactive) | 89.6% (inactive) | 75.5% (inactive) | 98.2% (inactive) | 83.4% (inactive)
COc1ccc(C2Nc3nc(SC)nc(N)c3N=C3c4ccccc4CCC32)cc1 (configuration not stated) | 80% (inactive) | 105% (inactive) | 93.2% (inactive) | 76.1% (inactive) | 62.9% (inactive) | 51.5% (inactive) | 103% (inactive) | 85.9% (inactive)
N#Cc1cc(-c2ccnc(Nc3ccc(NC(=O)CCl)cc3)n2)ccc1N1CCCC1 | -68.2% (active) | -65% (active) | -47.6% (active) | -36.9% (active) | -19.1% (active) | -37.2% (active) | -79.5% (active) | -11.6% (active)
CN(Cc1ccccc1)c1nc(Cl)c(C2CC(c3ccc(F)cc3)=NN2C=O)s1 (configuration not stated) | 85.5% (inactive) | 113% (inactive) | 96.8% (inactive) | 101% (inactive) | 86.7% (inactive) | 86.9% (inactive) | 95.4% (inactive) | 93.2% (inactive)
CN(Cc1ccccc1)c1nc(Cl)c(C2CC(c3ccc4c(c3)OCO4)=NN2c2cc(Cl)cc(Cl)c2)s1 (configuration not stated) | 86.1% (inactive) | 104% (inactive) | 97.2% (inactive) | 99.1% (inactive) | 78.2% (inactive) | 87% (inactive) | 106% (inactive) | 98.5% (inactive)
NC(N)=NC(N)=NCCCc1ccco1 | 106% (inactive) | 115% (inactive) | 110% (inactive) | 94.5% (inactive) | 106% (inactive) | 108% (inactive) | 106% (inactive) | 101% (inactive)
O=[N+]([O-])c1ccc(S(=O)Cc2ccccc2)c([N+](=O)[O-])c1 (configuration not stated) | 29.7% (inactive) and -21.4% (active) | 66.3% (inactive) and 67.5% (inactive) | 76.2% (inactive) and 78% (inactive) | -71.3% (active) and -38.1% (active) | 41.1% (inactive) and 5.89% (active) | -88.5% (active) and -82.3% (active) | 97.2% (inactive) and 97.5% (inactive) | 77.1% (inactive) and 101% (inactive)
COc1ccc(/C(C)=C(\c2ccc(OCCN3CCOCC3)cc2)c2ccc(OC(=O)C3CCCCC3)cc2)cc1 | 77.9% (inactive) | 112% (inactive) | 105% (inactive) | 102% (inactive) | 75.4% (inactive) | 105% (inactive) | 107% (inactive) | 98.1% (inactive)
O=c1ccc2nc(-c3ccccn3)nn(-c3ccccc3)c-2c1 | -28.4% (active) | 86.6% (inactive) | 90.7% (inactive) | -61.8% (active) | -56% (active) | 48.7% (inactive) | 98.8% (inactive) | 98.4% (inactive)
COc1ccc(CN2CCc3c(Cl)nc(N)nc3C2=O)c(OC)c1 | 12.8% [100 µM] (inactive) | -20.3% [100 µM] (active) | 1.81% [100 µM] (active) | -46.8% [100 µM] (active) | 6.65% [100 µM] (active) | -72.7% [100 µM] (active) | -85.9% [100 µM] (active) | 11.1% [100 µM] (inactive)
CN(C)c1ccc2nc3ccc(=O)cc-3sc2c1 | 28% (inactive) and 38.8% (inactive) | 52.5% (inactive) and 47.1% (inactive) | 40.7% (inactive) and -65.2% (active) | 31.9% (inactive) and 47.4% (inactive) | -1.53% (active) and 1.73% (active) | 2.57% (active) and 9.4% (active) | 18.1% (inactive) and 39.7% (inactive) | 30.4% (inactive) and 32.8% (inactive)
CCN1C(=O)N(c2ccccc2)C2NC(=S)N(/N=C/C=C/c3ccccc3)C21 (configuration not stated) | 38.2% (inactive) | -8.95% (active) | -35.1% (active) | 26.5% (inactive) | 3.24% (active) | 2.69% (active) | 17.6% (inactive) | 21% (inactive)
COc1ccc2c(c1)oc1c(C)c3c(c(C)c12)C(=O)N(Nc1ccccc1)C3=O | 88.1% (inactive) | 91.6% (inactive) | 104% (inactive) | 110% (inactive) | 94.7% (inactive) | 96% (inactive) | 105% (inactive) | 97.4% (inactive)
CCOC(=O)CC1CSC(c2cccc(Cl)c2)=N1 (configuration not stated) | 102% (inactive) | 111% (inactive) | 112% (inactive) | 108% (inactive) | 87.8% (inactive) | 97.2% (inactive) | 82.7% (inactive) | 108% (inactive)
Cc1ccc(Cl)cc1N1CCN(C(=O)[C@@H]2C[C@@H]2c2ccc(F)cc2)CC1 | 83.4% (inactive) | 97.6% (inactive) | 97.6% (inactive) | 101% (inactive) | 90.6% (inactive) | 68.8% (inactive) | 98.8% (inactive) | 85.1% (inactive)
COc1ccc(/C(C)=C(\c2ccc(OCCN3CCCCCC3)cc2)c2ccc(OC(=O)C3CCCCC3)cc2)cc1 | -57% (active) | -78.2% (active) | -77.1% (active) | -49.8% (active) | -23.6% (active) | -63.9% (active) | -79% (active) | -54.1% (active)
